Results from article PMC5540273 (PLoS ONE, 2017).

The compounds below were run on FGR. Settings: concentration: 1 μM, replicates: in singlicate; n = 1.
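Note: KINOMEscan kinase panel screen.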

Row | SMILES | %Inh
1 | Cl.Cl.NCC(NCc1ccc(-c2ccnc3[nH]ccc23)s1)c1ccccc1 (stereo not drawn) [GSK1321565] | 23%
2 | Cn1cc(-c2ccc3c(c2)CCN3C(=O)Cc2cccc(F)c2)c2c(N)ncnc21 [GSK2603358] | 46%
3 | Clc1ccc(-c2nn3ncccc3c2-c2ccnc(Nc3ccc4c(c3)OCCO4)n2)cc1 [GW829116] | 75%
4 | Nc1ncc(-c2cccnc2)c2scc(-c3ccc4c(c3)CCN4C(=O)Cc3ccccc3)c12 [GSK683281] | 25%

What follows are compounds tested on FLT1. Settings: concentration: 1 μM, replicates: in singlicate; n = 1.

Row | SMILES | %Inh
5 | CCS(=O)(=O)c1ccc(OC)c(Nc2nccc(-c3c(-c4cccc(NC(=O)c5c(F)cccc5F)c4)nn4ncccc34)n2)c1 [GSK326180] | 90%
6 | COc1cc(Nc2nccc(-c3c(-c4cccc(NC(=O)c5c(F)cccc5F)c4)nn4ncccc34)n2)cc(OC)c1OC [GSK327238] | 99.2%
7 | COc1ccc(-c2coc3ccc(-c4nnc(SCc5ccc(OC)c(C(F)(F)F)c5)o4)cc23)cc1 | 0%
8 | Oc1cc(Nc2ccnc3cc(I)ccc23)ccc1F [GW552771] | 44%
9 | O=c1[nH]cc(-c2ccc(N3CCOCC3)cc2)c2sc(-c3cn[nH]c3)cc12 [GSK2276055] | 0%
10 | FC(F)(F)c1ccc(/C=C/c2cncnc2Nc2ccc3[nH]c(Cc4ccccc4)nc3c2)cc1 [GW709199] | 12%
11 | Nc1ncnc2c1nc(-c1ccccc1)n2-c1ccccc1 [SKF-97293] | 9%
12 | Cn1cc(-c2ccc3c(c2)CCN3C(=O)Cc2cccc(Cl)c2)c2c(N)ncnc21 [GSK2606590] | 59%
